Measured values reported in PubChem BioAssay AID1851 (National Center for Advancing Translational Sciences (NCATS), 2009).
Among all 16,000 compounds or so, about 2,600 (16%) were called active. Inconclusive results (about 20%) are left out. What follows is part of a selection rich in actives, with near analogues and random picks from the rest. Values without a mark were called inactive. The call rests on the fitted dose curve; in most records, active means well fitted curve in the direction sought with a large enough effect; inconclusive means small, poorly fitted or top-dose-only effect, or effect the other way; inactive means no such curve, though single readings can be large or run the other way.

biological target: Cytochrome P450 2D6 (Homo sapiens) (UniProt P10635); test: Cytochrome panel assay with activity outcomes; settings: recombinant CYP, pro-luciferin dealkylation, luminescence, p450-cyp2d6; series mostly up to 57.1 µM
On the % scale 0 is the no-effect control and ±100 the full control effect.

Sequence of Cytochrome P450 2D6 (Homo sapiens) (P10635 whole entry, looked up): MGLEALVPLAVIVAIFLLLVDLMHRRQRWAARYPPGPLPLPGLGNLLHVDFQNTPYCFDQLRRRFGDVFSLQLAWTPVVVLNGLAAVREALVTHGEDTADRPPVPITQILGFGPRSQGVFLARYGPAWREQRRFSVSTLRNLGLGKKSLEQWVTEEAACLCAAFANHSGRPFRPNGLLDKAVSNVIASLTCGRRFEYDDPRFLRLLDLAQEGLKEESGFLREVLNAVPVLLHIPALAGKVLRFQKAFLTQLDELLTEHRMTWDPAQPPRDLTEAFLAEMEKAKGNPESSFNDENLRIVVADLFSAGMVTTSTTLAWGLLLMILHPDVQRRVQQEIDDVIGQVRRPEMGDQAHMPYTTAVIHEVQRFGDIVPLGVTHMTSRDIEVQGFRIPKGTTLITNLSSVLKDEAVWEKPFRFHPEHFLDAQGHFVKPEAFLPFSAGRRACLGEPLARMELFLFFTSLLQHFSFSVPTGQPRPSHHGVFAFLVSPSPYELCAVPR

Row | SMILES | AC50 | activity, negative = inhibition
1 | Cc1ccc(CCN2CC(C(=O)N3CCC4(CC3)OCCO4)CC2=O)cc1 (stereo not given) | inactive | –
2 | Cc1ccccc1-n1c(O)c(C=Nc2ccc(N(C)C)cc2)c(=O)[nH]c1=O | inactive | –
3 | Cc1ccc(N=Nc2c(O)[nH]c(=O)[nH]c2=O)c([N+](=O)[O-])c1 | inactive | –
4 | COc1ccc2c(c1)[C@]13CCCC[C@@H]1[C@H](C2)NCC3 | 6.31 µM (active) | –
5 | COc1ccc2[nH]cc(CCN)c2c1 | inactive | –
6 | CCCCCCCC/C=C\CCCCCCCC(N)=O | inactive | –
7 | NC(N)=NC(=O)c1nc(Cl)c(N)nc1N | inactive | –
8 | COc1ccc(NC(=O)N2CCCC3(CCN(C(=O)Oc4ccccc4)CC3)C2)cc1 | inactive | –
9 | O=C(Nc1cccc(F)c1)N1CCCC2(CCN(C(=O)Oc3ccccc3)CC2)C1 | inactive | –
10 | O=C(O)[C@H]1[O][Sb][O][C@@H](C(=O)O)C1O (stereo not given in full) | – | -8.1% [at 11.4 µM]
11 | CC(C)C[C@H]1C(=O)N2CCC[C@@H]2[C@]2(O)O[C@](NC(=O)[C@@H]3C=C4c5cccc6[nH]c(Br)c(c56)C[C@H]4N(C)C3)(C(C)C)C(=O)N12 | inactive | –
12 | C[C@@H]1O[C@H](O[C@H]2C[C@@H](O)[C@@]3(CO)[C@H]4[C@@H](O)C[C@]5(C)[C@@H](C6=CC(=O)OC6)CC[C@]5(O)[C@H]4CC[C@]3(O)C2)[C@@H](O)[C@H](O)[C@@H]1O | inactive | –
13 | COc1ccc(C(=O)OC2C[C@H]3CC[C@@H](C2)N3C)cc1OC (stereo not given in full) | 1 µM (active) | –
14 | O=C(O)c1ccccc1Nc1cccc(C(F)(F)F)c1 | inactive | –
15 | Cc1ccc(C2CC(=O)C(C=NCCN3CCN(C(=O)Cc4ccccc4)CC3)=C(O)C2)cc1 (stereo not given) | inactive | –
16 | COc1cc(-c2ccc(=O)[nH]n2)ccc1OC(F)F | inactive | –
17 | CCN(CC)CCO[C@H]1CC[C@@]2(C)C(=CC[C@@H]3[C@H]2CC[C@]2(C)C(=O)CC[C@H]32)C1 | 0.0794 µM (active) | –
18 | N#C/C(=C\c1ccc(O)c(O)c1)C(=O)NCCCNC(=O)/C(C#N)=C/c1ccc(O)c(O)c1 | inactive | –
19 | C=CCO[C@@H](Cn1ccnc1)c1ccc(Cl)cc1Cl | 5.01 µM (active) | –
20 | c1cncc(CNc2cc(-c3ccc4c(c3)OCO4)ncn2)c1 | 20 µM (active) | –

Row | SMILES | AC50 | activity, negative = inhibition
21 | Clc1ccc(C(c2ccc(Cl)cc2)n2cc[n+](C[C@@H](OCc3ccc(Cl)cc3Cl)c3ccc(Cl)cc3Cl)c2)cc1 | 0.0398 µM (active) | –
22 | Cc1ccc2c(c1)C1CN(C)CCC1N2C(=O)Nc1cccc(Cl)c1 (stereo not given) | 1 µM (active) | –
23 | CC(=O)OCC(=O)[C@@H]1CC[C@H]2[C@H]3CC[C@H]4C[C@@H](O)CC[C@]4(C)[C@@H]3C(=O)C[C@@]12C | inactive | –
24 | O=C1C2CCN(CC2)C1(CO)CO | inactive | –
25 | NC(=O)c1ccc(-c2nc(-c3ccc4c(c3)OCO4)c(-c3ccccn3)[nH]2)cc1 | 12.6 µM (active) | –
26 | Cc1nc2ccccc2cc1C[N+]12CN3CN(CN(C3)C1)C2 | – | -2.3% [at 11.4 µM]
27 | CCCCn1c(O)c(C(CC)=Nc2ccc(OC)cc2OC)c(=O)[nH]c1=O | 12.6 µM (active) | –
28 | Ic1ccccc1CN[C@@H]1C2CCN(CC2)[C@H]1C(c1ccccc1)c1ccccc1 | 0.0631 µM (active) | –
29 | CCOC(=O)[C@@H]1[C@@H]2c3ccccc3-c3ccccc3[C@H]2C[C@H]1O | – | -5.13% [at 11.4 µM]
30 | O=c1cc(-c2ccc(O)cc2)oc2c([C@H]3O[C@@H](CO)[C@@H](O)[C@@H](O)[C@@H]3O)c(O)cc(O)c12 | inactive | –
31 | CCNC(=O)[C@@H]1O[C@@H](n2cnc3c(N)ncnc32)[C@H](O)[C@H]1O | inactive | –
32 | CCC1(C)CC(=O)NC(=O)C1 | inactive | –
33 | C=CCN1C[C@@H](C)N([C@H](c2ccc(C(=O)N(CC)CC)cc2)c2cccc(OC)c2)C[C@H]1C | 31.6 µM (active) | –
34 | Cc1ccc(N(C)C(=O)Oc2cccc3ccc(C)nc23)cc1 | inactive | –
35 | COCCCn1c(N)c(C(=O)Nc2sc3c(c2C(=O)OC)CCCC3)c2nc3ccccc3nc21 | inactive | –
36 | CC(=O)NCCc1c[nH]c2ccccc12 | inactive | –
37 | NNC(N)=O | inactive | –
38 | COc1cc2c(c(OC)c1OC)-c1ccc(O)c(=O)cc1[C@H](N)CC2 | – | 3.59% [at 25.6 µM]
39 | O=C(O)C(C(=O)O)P(=S)(S)c1ccccc1 (stereo not given) | – | 8.23% [at 11.4 µM]
40 | O=C(O)[C@@H]1C[C@H]1[C@@H](NP(=O)(c1ccccc1)c1ccccc1)c1ccccc1 | inactive | –

Row | SMILES | AC50 | activity, negative = inhibition
41 | CS(=O)(=O)O[C@H]1CN2CCC1CC2 | – | 2.87% [at 11.4 µM]
42 | c1cc(CN2CCC3(CCNCC3)CC2)ccn1 | inactive | –
43 | CCOC(=O)c1ncn2c1[C@H]1CCCN1C(=O)c1cc(OC)ccc1-2 | inactive | –
44 | C1C[C@@H]2CN(CCCN3CCOCC3)[C@@H](C1)O2 | – | -5.61% [at 11.4 µM]
45 | CC(C)N(CC[C@@](C(N)=O)(c1ccccc1)c1ccccn1)C(C)C | inactive | –
46 | CC(C)C(=O)N1C2CCC1CC(O)(c1ccc(F)cc1)C2 (stereo not given) | inactive | –
47 | Cc1ccc(C2(c3ccc(C)c(O)c3C)CCN(C)CC2)c(C)c1O | – | -18.9% [at 11.4 µM]
48 | CN(C)[C@@H]1C(=O)C(C(N)=O)=C(O)[C@]2(O)C(=O)C3=C(O)c4c(O)cccc4[C@](C)(O)[C@H]3C[C@@H]12 | – | -6.07% [at 11.4 µM]
49 | O=C1NCN(c2ccccc2)C12CCN(C[C@H]1COc3ccccc3O1)CC2 | 0.0631 µM (active) | –
50 | CNC[C@H](O)c1ccc(O)cc1 | inactive | –
51 | O=C1CN=C(c2cccs2)c2c(sc3c2CCCC3)N1 | 1 µM (active) | –
52 | O=C(Nc1ccc(F)cc1F)c1cccnc1Oc1cccc(C(F)(F)F)c1 | inactive | –
53 | O=C(CNS(=O)(=O)c1ccc(Br)s1)N1CCC2(CC1)OCCO2 | inactive | –
54 | Cn1c[n+](C)cc1C(O)c1ccccc1 (stereo not given) | inactive | –
55 | CCOc1ccc2c(c1)C(C)=CC(C)(C)N2 | 2.51 µM (active) | –
56 | Cc1sc2c(c1C)C(c1ccc(C(C)(C)C)cc1)=NCC(=O)N2CC(=O)Nc1nccs1 | inactive | –
57 | C[N+]1([O-])[C@@H]2CC(OC(=O)[C@@H](CO)c3ccccc3)C[C@@H]1[C@H]1O[C@H]12 (stereo not given in full) | inactive | –
58 | S=C(S)N1CCCC1 | inactive | –
59 | C[C@@]12CC[C@H]3[C@@H](CC[C@@H]4C[C@H]5S[C@H]5C[C@]43C)[C@H]1CC[C@H]2O | – | -6.37% [at 25.6 µM]
60 | C[C@@]12CC[C@H]3[C@@H](CC=C4C[C@H](OS(=O)(=O)O)CC[C@]43C)[C@H]1CCC2=O | inactive | –
